Screening data as filed in PubChem BioAssay.
NIH3T3 tox – NIH 3T3 cell cytotoxicity; NIH 3T3 viability, CellTiter-Glo ATP luminescence, 48-72 h; Potency, µM (top dose mostly 96.7 µM), usual class: inhibitors; 94,000 tested, 4.3% active; AID 1345082; note: nearly all actives have a fitted effect of over 55% in size
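Mouse fibroblast NIH 3T3 cells, 400 per well, received compound via pintool and were incubated for 48 or 72 hr prior to CellTiter-Glo ATP luminescence measurement.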
hNpr1 antagonist – blocks ANP-stimulated signaling of human Npr1 receptor | P16066 | HEK293 hNpr1 GloSensor cGMP, ANP-stimulated luminescence | Potency, µM (series often up to 46.3 µM), most hits filed as inhibitors | 76,000 tested, 1.6% active; calls by dose curve; note: nearly all actives have a fitted effect of over 60% in size
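Compound pre-incubated 30 min at room temperature on GloSensor-loaded HEK293 cells stably carrying hNpr1 and the pGS-40F cGMP biosensor. Stimulation uses hNppA at 0.1 nM final; luminescence is taken at baseline and 20 min post-agonist.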
Luciferase inh – Photinus pyralis luciferase inhibition. purified P. pyralis luciferase, luminescence, biochemical. Potency, µM (highest dose often 115 µM), usual class: inhibitors. 76,000 tested, 2.5% active; note: nearly all actives have a fitted effect of over 65% in size
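Luminescence read by CCD imager after adding enzyme (10nM final) to wells holding compound, titrated in qHTS. Substrates 10uM each D-luciferin and ATP; buffer 50mM Tris acetate pH 7.5, 10mM Mg acetate, Tween-20, BSA.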
HEK cytotox – cytotoxic compounds in HEK 293 cells; HEK 293 viability, ATP luminescence (CellTiter-Glo), 48-72 h; Potency, µM (series often up to 115 µM), usual class: inhibitors; 94,000 tested, 6.6% active; AID 1345083; note: nearly all actives have a fitted effect of over 60% in size
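CellTiter-Glo luminescence (cellular ATP) was read after 48 or 72 hr of compound exposure at 37 degree Celsius. Cells were HEK 293 plated at 250 cells/well.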
Each line names hits and unclear results; the compound was inactive in the other large screens. In the library only some 11% were active in any assay of this set; here they are far more common. Unless noted, calls come from the whole dose curve; as a rule, active = well fitted curve in the direction sought with a large enough effect; inconclusive = small, poorly fitted or top-dose-only effect, or another doubt; inactive = no such curve, though single readings can be large; an effect the other way counts as inactive or inconclusive.

O=C(COc1ccccc1)N1CCCCCC1c1nc(-c2ccncc2)no1 (centres undefined)	HEK cytotox inconclusive (no result: hNpr1 antagonist, Luciferase inh)
Cc1ccc(CN2CCCC(c3nn(-c4ccc(Cl)cc4)c(=O)[nH]3)C2)cc1 (centres undefined)	NIH3T3 tox inconclusive, HEK cytotox 35µM
CCC(=O)NC[C@H]1Cn2cc(-c3ccc(OC)cc3)nc2CO1	Luciferase inh 63µM
O=C(NC1CC1)c1ccccc1OC1CN(Cc2cccc(C(F)(F)F)c2)C1	NIH3T3 tox inconclusive, HEK cytotox 31.6µM
Cc1nn2c(c1-c1ccccc1C(C)C)N(Cc1ccc3c(c1)CCO3)CCC2	NIH3T3 tox 28µM, HEK cytotox 35µM
COc1ccc(-c2ccc3c(c2)C(=O)N2CC[C@H](NC(=O)CCC(=O)O)[C@H]2C(=O)N3)cc1	Luciferase inh inconclusive
CNC(=O)C1(N2CCC[C@H]2C(=O)NCc2ccccc2)CCCCC1	none
COc1cccc(-c2cccc(C(=O)N3CCN(C(=O)c4ccc(Cl)nc4)CC3)c2)c1	HEK cytotox inconclusive (no result: hNpr1 antagonist, Luciferase inh)
Fc1ccc(CN2CCNc3cc(Nc4ccccc4)ncc3C2)cc1F	NIH3T3 tox 39.8µM, HEK cytotox 22.4µM
Cc1oc(C(O)c2cncnc2)nc1C(=O)Nc1ccc(N2CCOCC2)cc1 (centres undefined)	NIH3T3 tox inconclusive, Luciferase inh 18µM
Brc1ccc(-c2ccnc3nc(-c4ccco4)nn23)s1	NIH3T3 tox inconclusive, HEK cytotox inconclusive
CC1Oc2ccc(NC(=O)c3c(F)cccc3F)cc2CN(Cc2ccc(Cl)cc2)C1=O (centres undefined)	NIH3T3 tox inconclusive, HEK cytotox 16µM
CN1CCCCCC(O)c2cc(C(=O)N3CCc4ccccc43)ccc21 (centres undefined)	NIH3T3 tox 35.5µM, hNpr1 antagonist inconclusive, Luciferase inh inconclusive, HEK cytotox inconclusive
Cc1oc(C(O)c2ccccc2)nc1C(=O)Nc1ccc2[nH]ccc2c1 (centres undefined)	NIH3T3 tox inconclusive, Luciferase inh 50µM, HEK cytotox 100µM
O=C([C@H]1CCCN1C(=O)c1ccc(Cl)cn1)N1CCC(N2CCOC2=O)CC1	none (no result: hNpr1 antagonist, Luciferase inh)
CN1CCCC2(C1)CN(Cc1cccnc1)c1ccc(C(=O)NCC3CCCCC3)cc12 (centres undefined)	NIH3T3 tox 35µM, HEK cytotox 89µM
COc1ccc(CC2CCOC3(CCN(C(=O)c4ccco4)CC3)C2)cc1 (centres undefined)	NIH3T3 tox inconclusive, HEK cytotox 50µM (no result: hNpr1 antagonist, Luciferase inh)
Cc1ccsc1C(=O)N1CCC(n2nccc2NC(=O)c2cccc(F)c2)CC1	none
O=C(NCC1CC1)c1noc(-c2ccccc2F)n1	Luciferase inh 39.8µM
CN1c2cc(C(=O)N3CCN(c4ccccc4F)CC3)ccc2C(=O)N2CCCC21 (centres undefined)	none
COC(=O)NC1CCN(c2nccc(Nc3ccccc3OC)n2)CC1	NIH3T3 tox inconclusive, HEK cytotox 50µM (no result: hNpr1 antagonist, Luciferase inh)
CN1CCC2(CC1)CN(C(=O)Cc1cccs1)Cc1ccccc1O2	NIH3T3 tox inconclusive
Cc1ccc(NC(=O)C2CCN(C(=O)c3ncn4c3COC(c3ccc(F)cc3)C4)CC2)cc1C (centres undefined)	Luciferase inh 35µM
CN(CCCN1CCCCCC1)c1nc(-c2ccncc2)nc2c1cnn2C	NIH3T3 tox 32µM, HEK cytotox inconclusive
CCC1c2nccn2CCCN1C(=O)Cc1ccc(OC)cc1 (centres undefined)	none
OCC1CN(c2ncccn2)CC12CCN(Cc1cc(Cl)ccc1F)CC2 (centres undefined)	HEK cytotox inconclusive
CN(C)c1ccc(CN2Cc3[nH]cnc3C[C@H]2c2nc(-c3ccccc3)no2)cc1	NIH3T3 tox inconclusive, Luciferase inh 39.8µM, HEK cytotox inconclusive
O[C@@H]1C[C@@H](c2nc(-c3ccc4c(c3)OCO4)no2)N(CC2CC2)C1	Luciferase inh 22.4µM, HEK cytotox inconclusive
O=C(c1ccc2c(c1)OCO2)N1CCCC2(CNc3ncccc3[S+](=O)([O-])N2)C1 (centres undefined)	none (no result: hNpr1 antagonist, Luciferase inh)
O=C(c1ccccc1Cl)N1CCN(C(=O)c2nc3cccnc3n(CCc3ccccc3)c2=O)CC1	HEK cytotox inconclusive (no result: hNpr1 antagonist, Luciferase inh)
